High-throughput results (PubChem)
Compounds with a hit are over-represented: about 4.6% of the library has one in this group of screens.
D1 antagonist = blocks dopamine activation of the human D1 receptor | activity change, negative = inhibition, % at 10 µM | HEK293 TREx D1 cells, calcium flux, dopamine EC80; stronger effect = lower value | 3.2% of 360,000 active; in the data active = activity change below about -30%; note: % is set by controls: 0 for no effect and ±100 for the full control effect
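Antagonism measured as reduced calcium response to an EC80 dopamine addition following 180 s compound pre-read; cells were inducible HEK293 Trex D1 plated overnight at 30 C, read kinetically at 1 cycle/sec.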
TRHR agonist = activates the human TRH receptor; P34981; TRHR cells, calcium flux fluo-8, FDSS agonist mode; activation, % at 2 µM; 0.18% of 360,000 active; note: 0% is about no effect
Target sequence (P34981 whole entry, looked up): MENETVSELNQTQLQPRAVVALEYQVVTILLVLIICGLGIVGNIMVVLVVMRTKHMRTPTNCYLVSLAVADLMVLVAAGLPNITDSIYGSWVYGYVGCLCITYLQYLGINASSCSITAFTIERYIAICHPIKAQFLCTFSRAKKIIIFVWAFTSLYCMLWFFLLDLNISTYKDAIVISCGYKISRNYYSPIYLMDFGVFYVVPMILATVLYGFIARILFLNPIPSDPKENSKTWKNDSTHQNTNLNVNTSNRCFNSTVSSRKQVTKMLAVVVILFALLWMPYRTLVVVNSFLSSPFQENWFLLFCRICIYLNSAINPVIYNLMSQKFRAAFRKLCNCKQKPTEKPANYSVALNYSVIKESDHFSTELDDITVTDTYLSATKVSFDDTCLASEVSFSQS
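Fluo-8-loaded TRHR cells; 10 s baseline, compound added, kinetic Ca2+ fluorescence read 1/s, agonist mode.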
TRHR enhancer = TRH receptor (human) allosteric enhancement | P34981 | TRHR cells, fluo-8 calcium fluorescence, EC20 TRH enhancement | enhancement, % at 2 µM | 0.66% of 360,000 active | AID 493056; in the data active = enhancement above about 30%; note: 0% is about no effect
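Enhancer read-out: after compound pinning and an initial kinetic agonist-mode read, an EC20 of TRH (10 nM final) was injected and fluo-8 calcium signal (Ex 480/Em 530) followed at 1 s/cycle for 100 cycles in TRHR-expressing cells.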
D1 ag = agonists of human D1 dopamine receptor; HEK293 T-REx D1 cells, calcium flux, agonist mode; activation, % at 2 µM; 1% of 360,000 active; AID 504660; note: 0% is about no effect
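Agonism was scored from calcium flux recorded over 180 s (1 read/s) after pintool compound addition, following a 10-cycle baseline. Cells were inducible force-coupled HEK293 TREx D1, plated overnight at 30 C and loaded with no-wash calcium dye.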
D1 PAM = human D1 dopamine receptor positive modulation; 0.036% of 360,000 active; P21728; potentiation, % at 10 µM; AID 504651; HEK293 TREx D1 cells, calcium flux, dopamine EC20 potentiation; in the data active = potentiation above about 30%; note: 0% is about no effect
Starred values were filed as active, the others as inactive; / = no result shown. Cut-off read from the data, not from the text of the source, unless noted: active = activation above about 30%; inactive = the rest.

SMILES | D1 antagonist | TRHR agonist | TRHR enhancer | D1 ag | D1 PAM
COc1ccccc1NC(=O)CCN1C(=O)C2CC=CCC2C1=O (stereo not drawn) | 8.4 | 0.2 | 35.0* | 0.3 | 1.0
Cc1nc(NC(=O)c2ccccc2)sc1C1(C)CC(c2ccccc2F)=NO1 (stereo not drawn) | -32.8* | 0.1 | -0.1 | 1.5 | -1.7
CC(=O)Nc1ccc(C2=CC(=O)C[C@H](c3ccc(Cl)cc3)C2)cc1 | -52.9* | 0.2 | 1.1 | 1.4 | -6.3
CCS(=O)(=O)N1CCN(c2ccc([N+](=O)[O-])c(NC(C)c3ccccc3)c2)CC1 (stereo not drawn) | 1.6 | -0.3 | 1.4 | -1.8 | -0.6
CN(C)CCC=C1c2ccccc2C=Cc2ccccc21 | -100.1* | 1.0 | 8.8 | 13.4 | -4.7
Cc1[nH]n(-c2ccccc2)c(=O)c1N=Nc1cccc(C(=O)O)c1 | -36.6* | 0.6 | 1.1 | 0.7 | 2.9
Cc1cc(Br)ccc1NC(=O)CSc1c2c(nc3ccccc13)CCC2 | 10.3 | -0.3 | -9.3 | -1.2 | -0.7
CCOc1ccc(NC(=O)Nc2ccc3snnc3c2)cc1 | -38.8* | 1.1 | 2.2 | 28.0 | -4.0
O=C1CN(C(=O)c2ccc(S(=O)(=O)N3CCCC3)cc2)C(c2ccccc2)c2cc(Br)ccc2N1 (stereo not drawn) | 3.5 | 0.6 | -0.1 | 6.2 | 1.1
Cc1ccc(C(=O)Nc2nnc(S(=O)(=O)N3CCCCCC3)s2)cc1 | -1.9 | -0.2 | 4.7 | 0.9 | -2.9
COc1ccc(N2CCN(CCCNC(=O)c3cnn(-c4ccc(F)cc4)c3-n3cccc3)CC2)cc1 | -16.6 | -0.7 | 1.2 | 41.4* | -0.6
CCN(CC)C(=O)c1sc2c(c1C)c(=O)n(-c1ccc(OC)cc1OC)c(=O)n2CC(=O)Nc1ccccc1 | 1.8 | 0.1 | -6.7 | 27.0 | -1.6
COc1ccc([C@H]2CC(=O)C=C(c3ccc(NC(C)=O)cc3)C2)cc1OC | / | 0.2 | 6.0 | 0.4 | -2.5
COc1cc(N2N=C(c3ccccc3)CC2c2ccccc2)c(C=O)cc1C=O (stereo not drawn) | 12.0 | 0.3 | -0.4 | -2.1 | 0.7
COc1cc(CN(C(=O)COc2ccccc2Cl)c2ccccn2)cc(OC)c1OC | 7.6 | -0.2 | -4.9 | 1.3 | -1.4
Cc1cccc(N2CCN(C(=O)/C=C/c3cccs3)CC2C)c1 (stereo not drawn) | 6.8 | -0.3 | -6.4 | 0.5 | -3.0
CSCCCNC(=S)Nc1ccc(N2CCOCC2)cc1N1CCOCC1 | 6.5 | 1.0 | -2.7 | 1.2 | -9.9
O=C(N1CCc2cc([S+](=O)([O-])N3CCN([S+](=O)([O-])c4c(F)cccc4F)CC3)ccc2C1)C(F)(F)F | 1.1 | 1.3 | 1.4 | 2.0 | 1.6
C/C(=N/O)c1ccccn1 | -1.4 | 0.6 | -3.8 | 0.6 | -2.4
O=c1c2cc3c(cc2n(Cc2ccccc2)c(=O)n1Cc1nc(-c2ccccc2)no1)OCO3 | -0.5 | -0.9 | 10.4 | 1.2 | -1.1
CCN(CC)CCNC(=O)c1ccc(NC(=O)c2ccc(COc3ccccc3)cc2)cc1 | 2.9 | -1.3 | 1.2 | 2.6 | -7.3
COc1ccc(C)cc1NC(=O)CSc1nnc(-c2ccco2)n1N | -19.1 | -0.7 | 8.5 | 1.2 | -5.8
CCc1cccc(CC)c1NC(=O)C(Cc1ccccc1)NS(=O)(=O)c1cccc2nsnc12 (stereo not drawn) | 19.1 | -0.7 | -9.1 | -0.3 | 7.5
CCOC(=O)Cn1c(=O)oc2cc(S(=O)(=O)Nc3ccc(F)cc3)ccc21 | -65.9* | -0.1 | 3.9 | 76.6* | 0.0
c1ccc(Cc2nnc3sc(-c4ccncc4)nn23)cc1 | -33.0* | -0.1 | 5.8 | 1.7 | 3.5
SMILES | D1 antagonist | TRHR agonist | TRHR enhancer | D1 ag | D1 PAM
CCOC(=O)c1sc(Nc2cccc(C)c2C)nc1C | 18.5 | -0.3 | 7.9 | 31.2* | 2.9
C/C(=N\NC(=O)c1ccn(C)n1)c1cccc(NC(=O)c2ccncc2)c1 | -46.5* | -0.4 | -3.1 | -0.1 | 1.1
OCC1(Cc2ccccc2F)CCCN(Cc2c(F)ccc(F)c2F)C1 (stereo not drawn) | -18.8 | 0.1 | 30.5* | 0.5 | -9.8
Cc1ccc(C)c(S(=O)(=O)N2CCN(C(=O)CSc3ccccc3)CC2)c1 | -40.5* | 0.7 | 3.2 | -0.9 | -3.5
O=C(Nc1cccnc1)C1=NN(C2CCS(=O)(=O)C2)C(=O)CC1 (stereo not drawn) | -22.7 | -0.2 | 38.7* | 0.8 | -6.5
COc1ccc(NC(=O)CN(C)C(=O)CCNS(=O)(=O)c2ccc(Br)cc2)cc1 | -28.2 | 0.5 | 10.3 | 1.0 | -8.2
COc1ccc(/C=C2\SC(=O)N(CCCC(=O)Nc3ccc(C(=O)O)cc3)C2=O)cc1OC | 3.8 | -1.4 | 8.2 | 0.2 | -0.4
COc1ccc2sc(N(Cc3cccnc3)C(=O)c3cccs3)nc2c1 | / | -0.3 | 2.0 | -1.6 | -2.9
CN(C)c1ccc(C2C3CCCc4ccccc4C3=NN2C)cc1 (stereo not drawn) | 14.4 | 0.5 | 1.0 | 2.2 | 2.4
COC(=O)c1c(SC)nc2ccccc2c1OCc1cc(C)ccc1C | 16.7 | -0.9 | 13.1 | 30.8* | -2.3
COc1cccc(/C=c2\s/c(=C/C(=O)c3ccc(C)cc3)[nH]c2=O)c1OC | -8.5 | 4.4 | 1.1 | 5.7 | -3.4
COc1cc(/C=C2\NC(=S)N(C)C2=O)ccc1O | -4.7 | 10.2 | -1.1 | 16.2 | -1.9
C/C(=N\NC(=O)c1nnn(-c2nonc2N)c1-c1ccc2c(c1)OCO2)c1ccc(C)cc1 | 52.6 | 2.0 | 18.7 | 104.4* | 15.5
CN1CCC(N(C)S(=O)(=O)c2ccc(NC(=O)COc3ccc(F)cc3)cc2)CC1 | -25.7 | 0.4 | 7.2 | 23.9 | -7.8
CC(C)(C)c1ccc(OCC(=O)N2CCCCCC2)c(Br)c1 | -35.0* | -0.2 | 7.9 | 9.7 | -13.4
CCOC(=O)C1=C(C)Nc2ncnn2C1c1cc(Br)ccc1F (stereo not drawn) | -32.8* | -0.5 | -0.5 | -0.5 | 2.8
COc1ccc(N2CCN(C(=O)c3cnn(-c4ccc(OC)cc4)c3C3CCN(C(=O)OC(C)(C)C)CC3)CC2)cc1 | -30.6* | -1.0 | 3.6 | -0.2 | -6.3
O=C(O)/C=C/C(=O)NNC(=O)c1ccccc1Br | -40.6* | 0.1 | -3.0 | -1.4 | -8.5
O=C(Cc1ccccc1)N1CCc2ccccc21 | -1.8 | -0.8 | 0.8 | 1.7 | 5.2
Cc1onc(-c2ccccc2)c1C(=O)OCC(=O)NC(C)c1ccc(Cl)cc1 (stereo not drawn) | -10.0 | 3.6 | -3.3 | 71.4* | /
O=C(Nc1nnc(S(=O)(=O)N2CCCCC2)s1)c1cccc(Br)c1 | -5.0 | 0.6 | -0.9 | 30.3* | -3.6
N#C/C(=C\c1ccc(Cl)cc1)C(=O)NCC1CCCO1 (stereo not drawn) | 9.9 | 1.2 | -2.0 | 0.6 | 4.9
